# Laboratory results as given in PubChem BioAssay (Tox21).
# Values joined by “and” are separate entries in the source; they are usually repeats but may differ in a detail not shown here. Equal values may be shown once. Inconclusive results are not listed. Where a call stands in place of a potency, no number is given. Some structures have more than one record in an assay (separate samples or runs), and their calls can disagree. Active and inactive are the calls of the source. Unless noted, the call rests on the fitted dose curve; in most records, active means well fitted curve in the direction sought with a large enough effect in the repeat runs; inconclusive means weak or mixed curves; inactive means no such curve, though single readings can be large; an effect the other way counts as inactive or inconclusive.
# Assays:
# [1] = qHTS assay for small molecule agonists of the p53 signaling pathway (AID 651631; calls by dose curve; further: potency means the concentration at half of the fitted maximal effect; nearly all actives have a fitted effect of over 15% in size)
# Procedure, shortened: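 We treat p53RE-bla HCT-116 cells with compounds for 16 h at 37 °C, add LiveBLAzer B/G FRET substrate for 2 h at room temperature, and measure fluorescence intensity.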
# [2] = qHTS assay for small molecule agonists of the p53 signaling pathway - cell viability (AID 651633; calls by dose curve; further: nearly all actives have a fitted effect of over 30% in size; further: potency means the concentration at half of the fitted maximal effect)
# Procedure, shortened: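 p53RE-bla cells, seeded at 4,000 per well and rested 5 h at 37 C/5% CO2, received compounds in DMSO for 16 h at 37 C. CellTiter-Glo was then added, and luminescence was read after 30 min at room temperature to gauge cytotoxicity.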
# [3] = qHTS assay for small molecules that induce genotoxicity in human embryonic kidney cells expressing luciferase-tagged ATAD5 - cell viability (AID 651634; calls by dose curve; further: nearly all actives have a fitted effect of over 25% in size; further: potency means the concentration at half of the fitted maximal effect)
# Procedure, shortened: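 15.5 hr compound or vehicle exposure of HEK293T cells expressing luciferase-tagged ATAD5 at 37C; live-cell protease activity is read by fluorescence after 30 min of CellTiter-Fluor.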
# [4] = qHTS assay to test for compound auto fluorescence at 590 nm (red) in HepG2 cells (AID 720674)
# Procedure, shortened: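 Intrinsic compound fluorescence in the red window (Ex/Em 540/590 nm) is measured in attached HepG2 cells exposed for 1 hr, DMSO vehicle as baseline, benchmarked to Rose Bengal sodium.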
# [5] = qHTS assay to test for compound auto fluorescence at 535 nm (green) in HepG2 cells (AID 720675)
# [6] = qHTS assay to test for compound auto fluorescence at 460 nm (blue) in HEK293 cells (AID 720678)
# Procedure, shortened: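 Measured: blue fluorescence (Ex 405/Em 460 nm) of compound-treated HEK293 cells, incubated overnight at 37C with 5% CO2 and scaled to triamterene equivalents.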
# [7] = qHTS assay to test for compound auto fluorescence at 535 nm (green) in HEK293 cells (AID 720680)
# [8] = qHTS assay to test for compound auto fluorescence at 460 nm (blue) in HEK293 cell free culture (AID 720681)
# Procedure, shortened: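 Test compounds were pinned into cell-free culture medium (DMEM with 10% FBS) and fluorescence was read directly at Ex/Em 405/460 nm. Signals were expressed as fluorescence equivalents of triamterene, with DMSO vehicle as control.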
# [9] = qHTS assay to test for compound auto fluorescence at 535 nm (green) in HEK293 cell free culture (AID 720682)
# Procedure, shortened: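 Green-channel intensity (Ex/Em 485/535 nm) was recorded from compound-treated wells containing only DMEM with 10% FBS. Fluorescein provided the equivalency standard.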
# [10] = qHTS assay to test for compound auto fluorescence at 590 nm (red) in HEK293 cell free culture (AID 720683)
# Procedure, shortened: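 Tox21 10K library compounds were pinned into cell-free DMEM with 10% FBS and fluorescence was read at excitation 540 nm. Activity is expressed as Rose Bengal sodium equivalency.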
# [11] = qHTS assay to test for compound auto fluorescence at 590 nm (red) in HepG2 cell free culture (AID 720684)
# Procedure, shortened: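 Ex 540 / Em 590 nm read of compound in cell-free MEM (10% FBS). Rose Bengal sodium reference.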
# [12] = qHTS assay to test for compound auto fluorescence at 535 nm (green) in HepG2 cell free culture (AID 720686)
# [13] = target: Glucocorticoid receptor (Homo sapiens) (UniProt P04150); assay: qHTS assay to identify small molecule agonists of the glucocorticoid receptor (GR) signaling pathway (AID 720691; active means well fitted activation curve with a large enough effect in the signal ratio in the repeat runs, not every such curve was filed as active; the % refers to the signal ratio; further: potency means the concentration at half of the fitted maximal effect); conditions: GR-bla HeLa, beta-lactamase reporter ratio, 18 h; activation: at 62.4 µM (top of the series)
# Sequence of Glucocorticoid receptor (Homo sapiens) (P04150 whole entry, looked up): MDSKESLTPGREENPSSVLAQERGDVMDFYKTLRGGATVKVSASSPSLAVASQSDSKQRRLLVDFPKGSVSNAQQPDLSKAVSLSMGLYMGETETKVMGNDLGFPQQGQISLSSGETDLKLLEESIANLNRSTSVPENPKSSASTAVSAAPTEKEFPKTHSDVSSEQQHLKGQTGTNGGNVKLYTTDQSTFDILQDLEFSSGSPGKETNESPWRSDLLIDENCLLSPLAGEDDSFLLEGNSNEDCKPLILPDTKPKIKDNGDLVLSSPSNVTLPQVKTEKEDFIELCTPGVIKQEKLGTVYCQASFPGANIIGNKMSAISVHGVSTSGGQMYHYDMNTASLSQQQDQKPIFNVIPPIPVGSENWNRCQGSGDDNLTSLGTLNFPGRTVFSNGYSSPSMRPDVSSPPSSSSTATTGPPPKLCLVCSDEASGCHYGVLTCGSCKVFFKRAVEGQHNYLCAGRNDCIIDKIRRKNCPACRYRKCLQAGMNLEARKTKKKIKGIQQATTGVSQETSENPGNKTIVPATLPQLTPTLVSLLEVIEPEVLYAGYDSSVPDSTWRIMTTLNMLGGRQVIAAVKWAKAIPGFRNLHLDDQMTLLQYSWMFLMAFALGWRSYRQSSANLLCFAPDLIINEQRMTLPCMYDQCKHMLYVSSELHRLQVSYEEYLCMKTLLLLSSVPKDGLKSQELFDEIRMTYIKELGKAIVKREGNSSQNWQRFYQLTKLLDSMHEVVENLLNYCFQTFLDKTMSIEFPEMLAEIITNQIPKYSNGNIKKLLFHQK
# Procedure, shortened: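 Measures GR pathway activation through a GRE-beta-lactamase reporter stably integrated in HeLa cells, with 18 h compound treatment at 37 C and fluorescence detection using a FRET substrate.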
# [14] = qHTS assay for small molecules that induce genotoxicity in human embryonic kidney cells expressing luciferase-tagged ATAD5 (AID 651632); further: nearly all actives have a fitted effect of over 15% in size
# Procedure, shortened: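 Concentration-response screen for ATAD5 upregulation in HEK293T luciferase reporter cells; 16 hr treatment at 37C, then luminescence after 30 min with Amplite at room temperature.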
# [15] = qHTS assay for small molecule disruptors of the mitochondrial membrane potential - cell viability (AID 720634; calls by dose curve; further: nearly all actives have a fitted effect of over 20% in size; further: potency means the concentration at half of the fitted maximal effect)
# Procedure, shortened: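 In this qHTS format, HepG2 cells plated overnight were pinned with compound, incubated 1 hr, and assayed for ATP luminescence with CellTiter-Glo after m-MPI dye addition.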
# [16] = qHTS assay to test for compound auto fluorescence at 590 nm (red) in HEK293 cells (AID 720679)
# Procedure, shortened: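 Using HEK293 cells at 2,000 per well, the screen added 23 nL of each compound after cell attachment and incubated overnight (37C, 5% CO2). The plate reader then captured red-label fluorescence, Ex/Em 540/590nm.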
# [17] = qHTS assay to test for compound auto fluorescence at 460 nm (blue) in HepG2 cell free culture (AID 720685)
# Procedure, shortened: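 Cell-free plates of MEM plus 10% FBS received 23 nL compound or DMSO vehicle; blue-channel (405/460 nm) intensity scored against triamterene as reference fluorophore.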
# [18] = qHTS assay to test for compound auto fluorescence at 460 nm (blue) in HepG2 cells (AID 720687)
# Procedure, shortened: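 Cells (2,000/well in MEM with 10% FBS) attached overnight at 37 C, then were exposed to compound or DMSO for 1 hr at 37 C, 5% CO2. Fluorescence read at Ex/Em 405/460 nm, expressed as triamterene-equivalent signal.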
# [19] = target: Glucocorticoid receptor (Homo sapiens) (UniProt P04150); assay: qHTS assay to identify small molecule antagonists of the glucocorticoid receptor (GR) signaling pathway (AID 720692; active means well fitted inhibition curve with a large enough effect in the signal ratio in the repeat runs, not every such curve was filed as active; the % refers to the signal ratio)
# Procedure, shortened: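 Tox21 10K library screened in concentration-response for blockade of dexamethasone (5 nM final)-induced GRE-bla reporter activity in HeLa cells; 18 h treatment, fluorescence read.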
# [20] = qHTS assay for small molecule disruptors of the mitochondrial membrane potential (AID 720635); further: potency means the concentration at half of the fitted maximal effect
# Procedure, shortened: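 HepG2 cells (2,000/well) attached overnight at 37C, then took compound for 1 hr at 37C, 5% CO2. Mito-MPS dye was added for 30 min; fluorescence was read at 490/535 nm (monomers) and 540/590 nm (aggregates).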
Structure (SMILES),Potency [1],Potency [2],Potency [3],outcome [4],Potency [5],Potency [6],outcome [7],Potency [8],outcome [9],outcome [10],outcome [11],Potency [12],Potency [13],Potency [14],Potency [15],outcome [16],Potency [17],Potency [18],Potency [19],Potency [20]
c1csc(-c2ccc(-c3cccs3)s2)c1,34.4 µM (active),inactive,inactive,inactive,inactive,inactive,inactive,inactive,inactive,inactive,inactive,inactive,49 µM (active),–,–,–,–,–,–,–
O=c1c2ccccc2c(=O)c2c1cc(Cl)c1[nH]c3c([nH]c12)c(Cl)cc1c(=O)c2ccccc2c(=O)c13,–,inactive,inactive,inactive,inactive,inactive,inactive,inactive,inactive,inactive,inactive,inactive,inactive,inactive,inactive,inactive,inactive,inactive,inactive,–
COP(=S)(OC)Oc1nc(Cl)c(Cl)cc1Cl,–,inactive,inactive,inactive,inactive,inactive,inactive,inactive,inactive,inactive,inactive,inactive,inactive,inactive,inactive,inactive,inactive,inactive,inactive,–
Oc1cccc(Cl)c1Cl,–,inactive,inactive,inactive,inactive,inactive,inactive,inactive,inactive,inactive,inactive,inactive,inactive,inactive,inactive,inactive,inactive,inactive,inactive,–
ClCBr,–,inactive,inactive,–,inactive,inactive,inactive,inactive,inactive,inactive,inactive,inactive,inactive,inactive,inactive,inactive,inactive,inactive,–,inactive
CCCCCCCCCCCCCCn1cc[n+](C)c1,–,43.4 µM (active) and 67.8 µM (active) and inactive,61.3 µM (active),inactive,inactive,inactive,–,inactive,inactive,inactive,inactive,–,–,inactive,54.6 µM (active) and inactive,inactive,inactive,inactive,–,10.7 µM (active) and 34.3 µM (active)
CCN(CC)CCc1c[nH]c2ccccc12,–,inactive,inactive,inactive,inactive,inactive,inactive,inactive,inactive,inactive,inactive,inactive,inactive,inactive,inactive,inactive,–,inactive,inactive,inactive
CCCCCCC[CH2][Sn]([Cl])([Cl])[CH2]CCCCCCC,–,15.3 µM (active),inactive,inactive,inactive,inactive,inactive,inactive,inactive,inactive,inactive,inactive,–,inactive,inactive,–,inactive,inactive,–,48.5 µM (active)
COc1ccc2[nH]cc(CCN(C(C)C)C(C)C)c2c1,–,inactive,inactive,inactive,inactive,inactive,inactive,inactive,inactive,inactive,inactive,inactive,inactive,inactive,inactive,inactive,–,inactive,–,inactive
O=c1[nH]c(Cl)c(Cl)cc1Cl,–,inactive,inactive,inactive,inactive,inactive,–,inactive,inactive,inactive,inactive,inactive,–,inactive,inactive,inactive,inactive,inactive,–,54.5 µM (active)
CC[C@H](C)[C@H]1O[C@]2(C=C[C@@H]1C)C[C@@H]1C[C@@H](C/C=C(\C)[C@@H](O[C@H]3C[C@H](OC)[C@@H](O[C@H]4C[C@H](OC)[C@@H](NC)[C@H](C)O4)[C@H](C)O3)[C@@H](C)/C=C/C=C3\CO[C@@H]4[C@H](O)C(C)=C[C@@H](C(=O)O1)[C@]34O)O2,–,10.9 µM (active),17.2 µM (active),inactive,inactive,inactive,inactive,inactive,inactive,inactive,inactive,inactive,–,inactive,30.6 µM (active),inactive,inactive,inactive,–,6.86 µM (active)
CCCCc1ccccc1,–,inactive,inactive,inactive,inactive,inactive,inactive,inactive,inactive,inactive,inactive,–,inactive,inactive,inactive,inactive,inactive,inactive,inactive,inactive
Cc1cc2c3c(c1)C(c1ccccc1)=N[C@@H](NC(=O)c1ccncc1)C(=O)N3CC2,–,inactive,inactive,inactive,inactive,inactive,inactive,inactive,inactive,inactive,inactive,inactive,–,inactive,inactive,inactive,inactive,inactive,–,–
c1ccc(N=NNc2ccccc2)cc1,–,inactive,5.45 µM (active),inactive,inactive,inactive,–,inactive,–,inactive,inactive,inactive,–,inactive,56.4 µM (active),–,inactive,inactive,–,7.1 µM (active) and 5.45 µM (active)
c1ccc2nc(N3CCNCC3)ccc2c1,–,inactive,inactive,inactive,inactive,inactive,inactive,inactive,inactive,inactive,inactive,inactive,inactive,inactive,inactive,inactive,–,inactive,inactive,–
